# Values quoted from earlier work in PubChem BioAssay AID977611.
# In all, about 3,900 compounds went through this assay and about 3,900 (100%) were called active. The limit is not given here; nearly all actives have Kd up to about 4200 µM. So high a share suggests a set chosen from earlier hits. The list shows a part of the results. Where a SMILES comes first, the peptide text is derived from it. Non-standard residues stand in square brackets, D forms with d. Square brackets hold non-standard residues; d marks the D form. Residues, ends and D or L forms follow the SMILES beside them. Peptide text beside a SMILES is read from it. [ ]: non-standard residue; d: D form. Orn(CH(NH2)2) = NC(N)NCCC[C@H](N)C(=O)O
# Assay: PubChem AID 977611
# Conditions: PDB protein-ligand complexes, literature Kd
compound,measurement,setting,value
H-KKQKVHALFYK-OH,Kd,"protein: RV144-elicited antibody CH58, PDB entry 4hpy",0.00012 µM (active)
H-KPHSD-OH,Kd,"protein: Coatomer subunit beta', PDB entry 4j81",31.9 µM (active)
H-KSHQE-OH,Kd,"protein: Coatomer subunit beta', PDB entry 4j82",44.2 µM (active)
H-EKVHVQ-OH,Kd,"protein: Coatomer subunit beta', PDB entry 4j79",800 µM (active)
Cc1onc(-c2ccccc2Cl)c1C(=O)Nc1ccc(C(C)C)cc1,Kd,"protein: Isoprenyl transferase UPPs, PDB entry 4q9m",0.066 µM (active)
same,Kd,"protein: Isoprenyl transferase UPPs, PDB entry 4q9o",1.7 µM (active)
H-QLINTNGSWHVN-OH,Kd,"protein: Fab fragment derived from neutralizing antibody 3/11, PDB entry 4wht",0.0079 µM (active)
H-QLINTNGSWHIN-OH,Kd,"protein: MRCT10.v362 Fab light chain & MRCT10.v362 Fab heavy chain, PDB entry 4hs6",0.03 µM (active)
same,Kd,"protein: antibody hu5B3.v2 Fab heavy chain & antibody hu5B3.v2 Fab light chain, PDB entry 4hs8",0.012 µM (active)
H-GKISKHWTGI-OH,Kd,"protein: Importin ?-2 Subunit, PDB entry 1y2a",0.0458 µM (active)
H-QLINTNGSWHV-OH,Kd,"protein: Fab fragment derived from neutralizing antibody 3/11, PDB entry 4why",0.0079 µM (active)
CC[C@H](C)[C@H](N)C(=O)N[C@@H](CS)C(=O)N[C@H](C(=O)N[C@@H](Cc1c[nH]c2ccccc12)C(=O)N[C@@H](CCC(N)=O)C(=O)N[C@@H](CC(=O)O)C(=O)N[C@@H](Cc1c[nH]c2ccccc12)C(=O)NCC(=O)N[C@@H](C)C(=O)N[C@@H](Cc1cnc[nH]1)C(=O)N[C@@H](CCCNC(N)N)C(=O)N[C@@H](CS)C(=O)N[C@H](C(=O)O)[C@@H](C)O)C(C)C,Kd,"protein: Component C3c, PDB entry 2qki",0.39 µM (active)
O=C(O)c1ccc2nc(-c3cc(Cl)cc(Cl)c3)oc2c1,Kd,"protein: Transthyretin (V122I mutation), PDB entry 4his",0.0081 µM (active)
CC(=O)[C@]1(O)CC2=C(C(=O)C3=C(C(=O)c4ccccc4C3=O)C2O)[C@@H](O[C@H]2C[C@H](N)[C@H](O)[C@H](C)O2)C1 (stereo partly specified),Kd,"protein: Chitinase A, PDB entry 3arq",0.4 µM (active)
CCC/C=C/CCO[C@H]1O[C@H](CO)[C@@H](O)[C@H](O)[C@@H]1O,Kd,"protein: Protein FimH, PDB entry 4lov",0.0171 µM (active)
CC(=O)NCCCC[C@H](N)C(=O)O,Kd,"protein: Chromatin structure-remodeling complex protein Rsc4(36340), PDB entry 2r0y",1000 µM (active)
N[C@@H](CCS)C(=O)O,Kd,"protein: Betaine-Homocysteine S-Methyltransferase from Homo sapiens, PDB entry 4m3p",4 µM (active)
C[C@H](CCCCN(C)C)NC(=O)[C@@H](N)CCCNC(N)N,Kd,"protein: Tumor suppressor p53-binding protein 1, PDB entry 2ig0",19.7 µM (active)
CN(C)CCCC[C@H](N)C(=O)O,Kd,"protein: Tumor suppressor p53-binding protein 1 tandem tudor domain, PDB entry 3lgl",0.9 µM (active)
CC(C)C[C@H](NC(=O)[C@H](CC(C)C)NC(=O)[C@H](CC(N)=O)NC(=O)[C@H](Cc1c[nH]c2ccccc12)NC(=O)[C@H](Cc1ccc(O)cc1)NC(=O)[C@H](CCC(=O)O)NC(=O)[C@H](C)NC(=O)[C@H](Cc1ccccc1)NC(=O)[C@H](CO)NC(=O)[C@@H](N)[C@@H](C)O)C(=O)N[C@H](C=O)CO (H-TSFAEYWNLLS-aldehyde),Kd,"protein: E3 ubiquitin-protein ligase Mdm2, PDB entry 3eqs",0.0033 µM (active)
CC(C)[C@H](N)C(=O)N[C@@H](Cc1ccc(O)cc1)C(=O)N[C@@H](Cc1c[nH]c2ccccc12)C(=O)N[C@@H](Cc1ccccc1)C(=O)O (H-VYWF-OH),Kd,"protein: Protease degS, PDB entry 2r3y",3.2 µM (active)
CC(C)C[C@H](NC(=O)[C@H](C)NC(=O)[C@H](Cc1c[nH]c2ccccc12)NC(=O)[C@H](Cc1ccc(O)cc1)NC(=O)[C@H](CCC(=O)O)NC(=O)[C@H](C)NC(=O)[C@H](Cc1ccccc1)NC(=O)[C@H](CO)NC(=O)[C@@H](N)[C@@H](C)O)C(=O)N[C@@H](CC(C)C)C(=O)N[C@@H](CO)C(=O)O,Kd,"protein: human MDM2, PDB entry 3lnz",0.00049 µM (active)
C[C@H](NC(=O)CNC(=O)[C@@H](N)CS)C(=O)N[C@@H](CCCNC(N)N)C(=O)O (H-CGA[Orn(CH(NH2)2)]-OH),Kd,"protein: ?-chain of Hepatocyte growth factor-like protein, PDB entry 2asu",0.001 µM (active)
C[C@H](N)C(=O)N[C@@H](CCCNC(N)N)C(=O)N[C@H](C(=O)O)[C@@H](C)O,Kd,"protein: ING4, PDB entry 2vnf",3 µM (active)
C[C@H](N)C(=O)N[C@@H](CCCNC(N)N)C(=O)N[C@H](C(=O)N[C@@H](C)C(=O)O)[C@@H](C)O (H-A[Orn(CH(NH2)2)]TA-OH),Kd,"protein: WD-repeat protein 5(WDR523), PDB entry 2h9p",192 µM (active)
C[C@H](N)C(=O)N[C@@H](CCCNC(N)N)C(=O)N[C@H](C(=O)N[C@@H](CCCCN)C(=O)N[C@@H](C)C(=O)O)[C@@H](C)O (H-A[Orn(CH(NH2)2)]TKA-OH),Kd,"protein: Baculoviral IAP repeat-containing protein 5, human Survivin, PDB entry 3uef",21 µM (active)
